Source: PubChem
Six1-Eya2 inh = qHTS Assay for Inhibitors of the Six1/Eya2 Interaction | Homeobox protein SIX1 (Homo sapiens) + Protein phosphatase EYA2 (Homo sapiens), … | AlphaScreen GST-Six1/His-Eya2 binding, biochemical; stronger effect = lower value | activity change, % (concentration not given with the values) | 360,000 compounds, 0.56% hits | AID 651725, 2012; in the data active = activity change below about -65%; inconclusive = mostly about -30% to -63%; note: % is set by controls: 0 for no effect and ±100 for the full control effect
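AlphaScreen luminescence read after one hour at 37 °C in darkness. Pin-transferred compounds met GST-Six1 and His-Eya2 protein (5X stock 250 nM/500 nM) plus glutathione donor and Ni-chelate acceptor beads (5X, 50 ug/mL).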
Eya2 inh = qHTS Assay for Inhibitors of the Phosphatase Activity of Eya2; Protein phosphatase EYA2 (Homo sapiens), O00167; recombinant Eya2, OMFP fluorescence dephosphorylation (OMFP is methylfluorescein phosphate); Potency, µM (highest dose often 76.9 µM), for the others: at the highest dose activity, negative = inhibition, hits mostly inhibitors; 330,000 compounds, 0.006% hits; note: potency is the fitted concentration of half-maximal effect; % is set by controls: 0 for no effect and ±100 for the full control effect
Target sequence (O00167 whole entry, looked up): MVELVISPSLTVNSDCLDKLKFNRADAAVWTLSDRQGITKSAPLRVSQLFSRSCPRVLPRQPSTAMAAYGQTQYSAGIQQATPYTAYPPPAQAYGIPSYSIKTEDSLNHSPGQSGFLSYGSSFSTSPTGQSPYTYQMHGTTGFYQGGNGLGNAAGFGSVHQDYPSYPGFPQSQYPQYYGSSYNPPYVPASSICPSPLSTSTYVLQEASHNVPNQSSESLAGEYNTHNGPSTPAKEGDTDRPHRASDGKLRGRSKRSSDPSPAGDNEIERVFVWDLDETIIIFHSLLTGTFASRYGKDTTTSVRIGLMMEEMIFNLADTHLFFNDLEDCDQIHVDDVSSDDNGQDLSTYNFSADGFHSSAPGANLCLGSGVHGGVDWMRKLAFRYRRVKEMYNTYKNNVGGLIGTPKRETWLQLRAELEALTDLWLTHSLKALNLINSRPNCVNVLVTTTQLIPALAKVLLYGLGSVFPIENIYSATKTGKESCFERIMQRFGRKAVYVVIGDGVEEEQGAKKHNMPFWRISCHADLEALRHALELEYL
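Eya2 (0.2 uM) preincubated 10 min at ambient with compound, then OMFP substrate added at 50 uM; 10 min reaction in 50 mM HEPES pH 7.5, 50 mM NaCl, 5 uM MgCl2, 0.05% BSA, 1 mM DTT. Fluorescence read at Ex 485/Em 525 nm.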
GRP78 ERSR act = qHTS for Inducers of the Endoplasmic Reticulum Stress Response (ERSR) in Human Glioma: qHTS; U87-MG GRP78 promoter luciferase reporter, 16 h; Potency, µM, for inactives: at the top dose activation, actives largely listed as activators; 420,000 compounds, 0.02% hits; AID 602332, 2012; note: potency is the fitted concentration of half-maximal effect; series mostly up to about 76 µM; % of control where 0% means no effect; nearly all actives have a fitted effect of over 35% in size
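ERSR induction read as luciferase luminescence (Bright-Glo, 10 min at room temperature) in stably transfected human U87-MG glioma cells exposed to compounds for 16 h, using GRP78 as sensor.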
CtBP-E1A inh = qHTS Assay for Inhibitors of the CtBP/E1A Interaction. CtBP / adenovirus E1A interaction (AlphaScreen). AlphaScreen GST-E1A/His-CtBP binding, 1536-well; stronger effect = lower value. activity change, % (concentration not given with the values). 340,000 compounds, 0.49% hits. AID 651724, 2012; in the data active = activity change below about -65%; inconclusive = mostly about -30% to -63%; note: % is set by controls: 0 for no effect and ±100 for the full control effect
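Protein mix (5X: 125 nM each GST-E1A, His-CtBP) was incubated with pinned compound 2 h at 37 deg C in dark, in 50 mM Tris pH 8.0 buffer with 300 mM NaCl. Glutathione donor and nickel acceptor beads followed; AlphaScreen signal read after 1 h.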
Active calls of the source: *; ? = inconclusive; . = not tested or not shown; ! = not active in a repeat. Rows were chosen to be rich in hits. Some 0.58% of all compounds tested hit in one or more screens of this group. Unless noted, calls come from the whole dose curve; as a rule, active = well fitted curve in the direction sought with a large enough effect; inconclusive = small, poorly fitted or top-dose-only effect, or another doubt; inactive = no such curve, though single readings can be large; an effect the other way counts as inactive or inconclusive.

SMILES	Six1-Eya2 inh	Eya2 inh	GRP78 ERSR act	CtBP-E1A inh
CCc1ccccc1NC(=O)CSc1nc2n[nH]c(C)c2c(=N)n1-c1ccc(OC)cc1	-74.2*	4.9%	-4.6%	-65.2*
C=CC1=C(C(=O)O)N2C(=O)[C@@H](NC(=O)/C(=N\O)c3csc(N)n3)[C@H]2SC1 (stereo in doubt)	-89.6*	.	0.6%	-85.2*
c1ccc(CSc2ccc(-c3ccccn3)nn2)cc1	-90.8*	10.0%	-12.0%	?
O=C(COC(=O)c1cnc(Cl)c(Cl)c1)Nc1ccc(S(=O)(=O)N2CCCC2)cc1	-77.1*	-1.4%	-1.2%	?
CSc1nnc(C)c(/C=C/Nc2ccc(F)cc2)n1	?	3.3%	-5.0%	?
COc1ccccc1NC(=O)CSc1nc2n[nH]c(C)c2c(=N)n1-c1ccccc1Cl	?	-2.5%	-6.9%	-68.6*
O=C(NCCNCc1ccccn1)c1ccco1	?	0.2%	-2.5%	?
Cc1c(C#N)c(O)[nH]c(=O)c1N=Nc1ccc(Br)cc1C(=O)O	-70.9*	-5.9%	-5.8%	-88.6*
COC(=O)c1ccc(/C=C/C(=O)OCC(=O)Nc2sccc2C(N)=O)cc1	?	-0.2%	-2.7%	-69.4*
CCOC(=O)N1CCN(Cc2ccc3c(c2)CN(C(=O)c2noc4c2CCCC4)CCO3)CC1	.	.	-6.1%	.
O=C(Nc1cc(C(=O)N2CCN(CCO)CC2)c2c(c1)ncn2C1CCCC1)c1ccccc1	.	.	-3.1%	.
O=C1c2ccccc2C(=O)c2c1cccc2N1CCOCC1	-77.9*	-1.9%	-2.3%	-72.4*
O=C(Oc1c(Cl)cc(Cl)c2cccnc12)c1cccs1	-67.1*	-19.2%	-3.8%	-81.7*
CC(=O)c1ccc(F)c(-c2cc(C)cc3c2OC(CNC(=O)Cc2ccc4c(c2)OCO4)C3)c1 (centres undefined)	.	.	-4.5%	.
Cn1cc(/C=N/NC(N)=S)c2ccccc21	-10.7	-2.4%	-0.3%	0.0
O=C(O)c1cc([N+](=O)[O-])ccc1NCc1ccccc1	-2.5	-1.0%	5.5%	-20.5
Cc1ccc(C)c(N2C(=N)S/C(=C\c3ccc(-c4ccccc4C(=O)O)o3)C2=O)c1	-72.3*	12.5%	-2.6%	?
Cc1cccc(CNC(=O)c2cnn(-c3nccc(-c4cc(C)sc4C)n3)c2C)n1	.	.	-4.2%	.
CC(C)C(=O)NC(c1cccc([N+](=O)[O-])c1)c1ccc2cccnc2c1O (centres undefined)	-94.0*	-9.6%	-6.2%	-1.7
C[C@H](NC(=O)c1ccccc1)C(=O)Nc1nc(-c2ccccn2)cs1	-84.0*	1.5%	-6.0%	-81.1*
CC(=O)c1ccc(-c2cc(F)cc3c2OC(CNC(=O)C(C)N2CCOCC2)C3)s1 (centres undefined)	.	.	-1.5%	.
CC1(C)S[C@@H]2[C@H](NC(=O)Cc3ccccc3)C(=O)N2[C@@H]1C(=O)O	.	.	-5.6%	.
Cc1cnc(SCc2ccccn2)nc1C1CCCN(C(=O)c2cc3ccccc3oc2=O)C1 (centres undefined)	.	.	4.3%	.
COc1ccc(OC)c(-c2ccc(O)c(CN3CCc4c([nH]c5ccccc45)C3)c2)c1	.	.	-2.6%	.
CC(=O)N/N=C/c1cc(C(C)C)cc(/C=N/NC(C)=O)c1O	-74.5*	-0.8%	-5.5%	-83.8*
SMILES	Six1-Eya2 inh	Eya2 inh	GRP78 ERSR act	CtBP-E1A inh
CCOc1ccc2c(c1)-c1c(ssc1=S)C(C)(C)N2C	?	-5.7%	-5.0%	-71.3*
O=S(=O)(Nc1cccc2cccnc12)c1ccccc1	-66.2*	-1.9%	?	-84.4*
O=C(N/N=C/C(Cl)=C/c1ccccc1)c1cnccn1	?	5.8%	-0.4%	-92.3*
Cc1ccccc1NC(=S)N/N=C/c1ccc(O)cc1O	-89.0*	3.9%	?	-97.4*
O=C(O)c1cc([N+](=O)[O-])ccc1NCCCc1ccccc1	5.0	26.9%	28.2µM*!	-24.1
CCN(CC)c1ccc(/C=N/O)cc1	1.5	10.5%	2.7%	-12.6
NC(c1csc(Nc2ncccn2)n1)C1CCCCC1 (centres undefined)	?	.	-1.5%	-67.5*
COc1ccc(C(=O)NCC2Cc3c(F)ccc(-c4nc(C)cnc4C)c3O2)cc1F (centres undefined)	.	.	-5.4%	.
O=[N+]([O-])c1ccccc1Nc1ccccc1[N+](=O)[O-]	-25.3	.	-5.4%	1.9
COCc1cc(CN2CCCC2)c(O)c2ncccc12	-91.3*	-1.7%	-5.8%	-93.9*
COc1ccc(/C=C/C(=O)N2CCc3c(cnc(C)c3CNC(=O)c3ccsc3)C2)cc1OC	.	.	-4.7%	.
CC(=O)NCc1cc(Cl)c2cccnc2c1O	.	-1.6%	.	.
O=[N+]([O-])c1cc(CN2CCN(c3cccc(C(F)(F)F)c3)CC2)c2cccnc2c1O	-69.9*	-5.1%	-8.5%	-89.5*
COC1=C(Nc2ccc(C)cc2)C(=O)c2ccccc2C1=O	-86.0*	-1.1%	1.6%	-90.2*
O=C(c1cccs1)N1CCC(c2nc3c(nnn3Cc3cccc(Cl)c3)c(=O)[nH]2)CC1	-67.5*	-2.5%	-1.3%	-0.9
COc1cccc(/C=N/NC(=O)c2cnccn2)c1O	-91.9*	-24.4%	-3.4%	-65.2*
O=C(NCCN1Cc2ccccc2OC(c2ccccc2F)C1)c1cncs1 (centres undefined)	.	.	-4.2%	.
COc1ccc(CCNC(=O)C(=O)Nc2nccs2)cc1OC	-0.7	3.8%	0.8%	2.2
CC1=C(O)C(=O)C(C2=C(O)C(=O)C(C)=C(O)C2=O)=C(O)C1=O	-91.8*	.	2.7%	-84.7*
COc1ccc(C(=O)N/N=C/c2cccnc2)cc1	5.2	0.9%	3.2%	2.0
Nc1nnc(CC(=O)N/N=C/c2ccc(-c3ccc(F)cc3)o2)s1	-9.1	2.5%	0.1%	-0.2
COc1ccc(S(=O)(=O)Nc2cccc3cccnc23)cc1	.	.	-9.6%	.
O=C(CNC(=O)c1cccs1)N/N=C/c1ccc(O)cc1O	-86.2*	0.8%	-4.1%	?
COc1cc(NC(=O)c2cccs2)c(OC)cc1NC(=O)CCC(=O)Nc1ccc2ncccc2c1	-69.0*	1.0%	-6.3%	.
COc1ccc(N/C=C/c2nc(SC)nnc2C)cc1	-72.2*	-7.2%	-3.7%	-85.2*
Cc1cnc(SCc2ccccn2)nc1C1CCCN(Cc2ccsc2)C1 (centres undefined)	.	.	-3.3%	.
CN(Cc1ccon1)C(=O)c1cnn(-c2ncc3c(n2)-c2ccccc2CCC3)c1C1CC1	.	.	3.0%	.
Cn1c(SCc2ccccc2)nnc1C1CCCN(Cc2cccc3ncccc23)C1 (centres undefined)	.	.	-4.4%	.
